Bioassay records: PubChem, National Center for Advancing Translational Sciences (NCATS)
KB-V1 MDR tox: kills drug-selected multidrug resistant KB-V1 cells. Potency, µM (doses to about 46.1 µM), actives largely listed as cytotoxic. 400,000 tested, 3.4% active. AID 1347076. KB-V1 MDR cells viability, CellTiter-Glo, 72 h; further: on the % scale 0 is the no-effect control and ±100 the full control effect; nearly all actives have a fitted effect of over 60% in size
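KB-V1 cells (P-gp-expressing MDR subline of KB-3-1) in phenol-red-free DMEM with 10% FBS were exposed to library compounds over a concentration series for 72 h at 37 degrees C. Viability read by CellTiter-Glo luminescence; concentration-effect curves fitted after normalization.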
KB-3-1 tox: kills parental KB-3-1 adenocarcinoma cells; KB-3-1 viability, CellTiter-Glo ATP luminescence, 72 h; Potency, µM (highest dose often 46.1 µM), most hits filed as cytotoxic; AID 1347075; 400,000 tested, 1.4% active; further: on the % scale 0 is the no-effect control and ±100 the full control effect; nearly all actives have a fitted effect of over 60% in size
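Multi-concentration cytotoxicity screen in KB-3-1 cells grown in DMEM lacking phenol red with 10% FBS. After 72 h at 37 °C with compound, ATP-dependent luminescence was recorded.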
MCF10A rereplic: inducers of DNA re-replication in MCF 10A breast cells | 350,000 tested, 2.9% active | Potency, µM (top dose mostly 46.1 µM), without a hit: top-dose activity, positive = re-replication, hits mostly activators | MCF 10A DNA re-replication, Hoechst nuclear intensity, 48 h; further: % of control where 0% means no effect; nearly all actives have a fitted effect of over 50% in size
HT1080NT lethal: kills 2HG-producing HT-1080-NT fibrosarcoma cells | AID 686970 | Potency, µM (top dose mostly 46.1 µM), inactives show at the top dose activity, negative = less viability, usual class: cytotoxic | HT-1080-NT fibrosarcoma viability, CellTiter-Glo ATP luminescence, 48 h | 360,000 tested, 1.6% active;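 further: NT is the 2HG producing partner of a matched IDH1 knockdown line; 0% = DMSO-treated cells and -100% = media-only wells without cells; nearly all actives have a fitted effect of over 55% in size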
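Read-out is CellTiter-Glo luminescence after 10 minutes at room temperature, following 48 hours' compound treatment of HT-1080-NT cells (750 cells/well, RPMI, 5% FBS, 37 degrees C).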
HT1080 IDH1KD tx: HT-1080 IDH1 knockdown cell toxicity (counter line); HT-1080 IDH1 knockdown viability, ATP luminescence, 48 h; Potency, µM (doses to about 46.1 µM), for the others: at the highest dose activity, negative = toxicity, usual class: cytotoxic; 360,000 tested, 2% active;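 further: 0% = DMSO wells and -100% = cell-free medium wells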
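CellTiter-Glo luminescence after 48 h compound exposure at 37 degrees C of IDH1-knockdown HT-1080 cells in 5% FBS RPMI. %Activity scaled between DMSO wells and cell-free media wells, with curves fitted and assigned curve classes.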
SW480 rerep: DNA re-replication induction in SW480 cells; SW480 DNA re-replication, Hoechst DNA content imaging, 48 h; 340,000 tested, 1.8% active; Potency, µM (doses to about 46.1 µM), inactives show top-dose re-replication activation, hits mostly activators; further: % of control where 0% means no effect; nearly all actives have a fitted effect of over 55% in size
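Quantitative HTS format with DMSO vehicle controls; 48 hr drug incubation at 37 C, then 40 min Hoechst staining and scanning imager measurement at 405 nm excitation.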
The depositor's hits bear a star; i = inactive; ? = inconclusive; / = no result given; [ ] = remark or other dose. A selection: hits, their analogues and other compounds. The true share with any hit is near 8%. The call rests on the fitted dose curve; in most records, active means well fitted curve in the direction sought with a large enough effect; inconclusive means small, poorly fitted or top-dose-only effect, or another doubt; inactive means no such curve, though single readings can be large; an effect the other way counts as inactive or inconclusive. Potency means the concentration at half of the fitted maximal effect.

SMILES	KB-V1 MDR tox	KB-3-1 tox	MCF10A rereplic	HT1080NT lethal	HT1080 IDH1KD tx	SW480 rerep
CCc1ccccc1NC(=O)c1ccc(CN2C(=O)CCn3nc(C)cc32)cc1	i	i	/	/	/	/
COCc1cc(C)nc(OCC(=O)N/N=C/c2ccc(O)cc2O)c1C#N	i	i	19.5%	-28.1%	?	?
Oc1ccc(C=NNC(=S)Nc2ccc(F)cc2)c(O)c1	i	?	?	?	18.4µM*	?
COc1ccc(N(C(=O)c2ccc(Cl)cc2)S(=O)(=O)c2ccc(C)cc2)cc1	?	i	/	/	/	/
CC(O)(c1ccccc1)c1nc(-c2ccccc2)cs1 (stereo not drawn)	i	i	/	?	?	/
Cc1ccc(Cn2ccnc2SCC(=O)Nc2nnc(C)s2)cc1	i	i	/	/	/	/
COC(=O)c1c(C)[nH]c(-c2csc(N)n2)c1C	i	?	?	?	?	14.6µM*
COc1ccc(-n2nc(C(=O)Nc3ccc(C)cn3)c3c4ccccc4n(C)c3c2=O)cc1	i	i	/	/	/	/
CCn1cc(Cl)c(C(=O)N2N=C3/C(=C/c4cccs4)CCCC3C2c2cccs2)n1 (stereo not drawn)	20.6µM*	?	23.3%	?	-29.2%	18.4µM*
COc1ccc2nc(-c3ccccc3)cc(C(=O)OCC(=O)N3CCCCC3)c2c1	?	?	-3.6%	-9.9%	-8.3%	20.6µM*
Cc1ccc(-n2nc3ccc(NC(=O)/C=C/c4ccco4)cc3n2)cc1	?	i	11.6µM*	4.0%	-0.3%	?
Cc1cccnc1C(NC(=O)C1CCN(Cc2ccc(Oc3ccccc3)cc2)CC1)c1ccc(F)cc1 (stereo not drawn)	?	?	/	20.6µM*	?	/
COc1cccc(/C=N/Nc2ncnc3scc(-c4ccccc4)c23)c1OC	i	i	?	20µM*	11.2µM*	?
Cc1cccc(NC(=S)N(CCN(C)C)Cc2cc3cc(C)cc(C)c3[nH]c2=O)c1	i	i	16.9%	-8.0%	-6.4%	4.3%
COc1cccc(N2CCN(C3C(=O)c4ccccc4N3C(C)=O)CC2)c1 (stereo not drawn)	i	i	/	/	/	/
O=C(CN(Cc1ccccc1)S(=O)(=O)c1ccc2c(c1)OCCO2)N/N=C/c1cccc(Br)c1	18.4µM*	i	6.9%	-8.0%	-15.5%	0.3%
O=c1cc(/C=C/c2ccc([N+](=O)[O-])cc2)c2ccccc2[nH]1	i	i	/	/	/	/
COc1ccc(C2NC(=S)NC(C)=C2C(=O)Nc2ccccn2)cc1OC (stereo not drawn)	i	i	?	3.2%	13.1%	4.9%
COc1ccc(OC)c(NC(=O)c2nnn(Cc3ccccc3C)c2N)c1	i	9.2µM*	?	/	/	18.4%
Cc1csc2nc(COC(=O)CNC(=O)c3ccccc3Cl)cc(=O)n12	i	i	/	/	/	/
CCOC(=O)C1(S(=O)(=O)c2ccc(Cl)cc2)CCN(Cc2ccc(C)cc2)CC1	20.6µM*	?	?	?	?	13.2%
CCCCC(=O)N(c1ccc(OCC)cc1)C1C=CS(=O)(=O)C1 (stereo not drawn)	i	i	13µM*	-8.7%	9.3%	1.3%
Cc1ccccc1-c1cc(C(=O)Nc2sc(C)c(C)c2C(N)=O)c2ccccc2n1	16.4µM*	i	-5.6%	?	?	-0.3%
CC(C)c1nnc(NC(=O)c2nc(S(=O)(=O)Cc3ccccc3)ncc2Cl)s1	?	?	?	7.31µM*	6.51µM*	?
Nc1c(N(CCC2=CCCCC2)C(=O)CCCOc2ccccc2)c(=O)[nH]c(=O)n1Cc1ccccc1	i	i	15.6%	-10.0%	-1.4%	3.2%
SMILES	KB-V1 MDR tox	KB-3-1 tox	MCF10A rereplic	HT1080NT lethal	HT1080 IDH1KD tx	SW480 rerep
Cn1c(NC2=NC3(CCCC3)C3=C(CCCC3=O)N2)nc2ccccc21	i	i	/	/	/	/
O=[N+]([O-])c1ccccc1N/N=C\c1ccccc1F	i	i	5.4%	10.9%	7.7%	20.6µM*
CCN(CC)C(=O)c1sc2c(c1C)c(=O)n(-c1ccc(C)c(C)c1)c(=O)n2CC(=O)Nc1ccc(OC)cc1OC	?	i	/	/	/	/
Cc1nn(CC(=O)NCc2ccc(Cl)cc2)c(C)c1[N+](=O)[O-]	i	i	1.1%	11.2%	7.5%	?
COc1ccc(N(Cc2ccccc2)C(=O)CSc2nnc(Cn3nnc4ccccc43)o2)cc1	8.2µM*	?	?	-1.9%	-17.7%	?
CN1CCN(CC(O)COc2ccc(C34CC5CC(CC(C5)C3)C4)cc2)CC1 (stereo not drawn)	?	?	14.6µM*	18.4µM*	14.6µM*	?
CN(C)C(=O)c1ccc(N=Nc2c(O)c3ccccc3[nH]c2=O)cc1	?	i	12.4%	5.8µM*	6.51µM*	?
CCCCNS(=O)(=O)c1ccc2nc(-c3cccnc3)cc(C(=O)NCCC)c2c1	i	i	/	/	/	/
O=C1c2ccccc2OC2(C=Cc3ccccc3O2)N1Cc1ccccc1 (stereo not drawn)	4.11µM*	?	13µM*	?	18.4µM*	?
COc1ccc(C(=O)Nc2ccc(OCC(F)(F)C(F)F)c(C(F)(F)F)c2)cc1OC	?	?	14.0%	?	?	1.1%[9.22 µM]
c1ccc(CNC2=NCCCCC2)cc1	i	i	0.7%	8.5%	14.7%	-16.4%
CC1CCCN(C(=O)CCCn2c(=S)[nH]c3ccccc3c2=O)C1 (stereo not drawn)	8.2µM*	i	?	1.7%	13.4%	-7.4%
N#CCCSc1ncnc2c1oc1ccccc12	11.6µM*	?	-8.0%	3.3%	?	-12.1%
COc1cc(CC(=O)NCc2ccc3c(c2)OCO3)cc(OC)c1OC	i	?	-10.5%	13.4%	8.2%	-5.8%[9.22 µM]
COc1ccc(C(C)(O)c2nc(-c3cccc(O)c3)cs2)cc1 (stereo not drawn)	i	?	/	?	8.2µM*	/
CCOc1ccccc1C(=O)N1CCc2cc(OC)c(OC)cc2C1COc1ccc(OC)cc1 (stereo not drawn)	?	i	/	/	/	/
CC(=O)[O][Al][O]C(C)=O	/	/	1.2%	/	/	i
Cc1cc2oc3c(c(=O)c2cc1C)C(c1ccc(C(C)C)cc1)N(c1nc(C)c(C)s1)C3=O (stereo not drawn)	i	i	/	/	/	/
